Activity calls are given as the source filed them.

Test [1] in a line: small molecules captured by biotinylated probe aFSTL3 – biochemical, small-molecule microarray, fluorescence 635/667, stem cell growth factor project, primary screen (AID 1064).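 Note: measures binding of the biotinylated anti-FSTL3 antibody to printed compounds.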 The following applies: higher = more signal.
Test [2] in a line: binders from COS7 lysate, DM2A8 probe, primary screen, torsin A project, cell lysate, small-molecule microarray, fluorescence 635/667 (AID 1065). To be noted: higher = more signal, COS7 lysate expressing mutant human TOR1A.
Test [3] can be described thus: small molecules captured by biotinylated probe aFGF2 – biochemical, small-molecule microarray, fluorescence 635/667, stem cell growth factor project, primary screen (AID 1067).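 Note: measures binding of biotinylated aFGF2 protein to printed compounds on slides; z-score merges feature fluorescence and signal-to-noise across triplicate slides.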 The following applies: higher = more signal.
Test [4] is described as follows: small molecules captured by biotinylated probe aFGF10 – biochemical, small-molecule microarray, fluorescence 635/667, stem cell growth factor project, primary screen (AID 1071).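 Note: score merges 667 nm spot intensity and signal to noise from triplicate slides.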 To be noted: higher = more signal.
For test [5], the target named is Neurogenic locus notch homolog protein 2 (Homo sapiens) (UniProt Q04721). Kind of test: small molecules binding Notch2 protein – biochemical, small-molecule microarray, 635 nm fluorescence, stem cell growth factors, primary screen (AID 1073). To be noted: higher = more signal.
Chain of Neurogenic locus notch homolog protein 2 (Homo sapiens) (Q04721 whole entry, looked up, canonical isoform): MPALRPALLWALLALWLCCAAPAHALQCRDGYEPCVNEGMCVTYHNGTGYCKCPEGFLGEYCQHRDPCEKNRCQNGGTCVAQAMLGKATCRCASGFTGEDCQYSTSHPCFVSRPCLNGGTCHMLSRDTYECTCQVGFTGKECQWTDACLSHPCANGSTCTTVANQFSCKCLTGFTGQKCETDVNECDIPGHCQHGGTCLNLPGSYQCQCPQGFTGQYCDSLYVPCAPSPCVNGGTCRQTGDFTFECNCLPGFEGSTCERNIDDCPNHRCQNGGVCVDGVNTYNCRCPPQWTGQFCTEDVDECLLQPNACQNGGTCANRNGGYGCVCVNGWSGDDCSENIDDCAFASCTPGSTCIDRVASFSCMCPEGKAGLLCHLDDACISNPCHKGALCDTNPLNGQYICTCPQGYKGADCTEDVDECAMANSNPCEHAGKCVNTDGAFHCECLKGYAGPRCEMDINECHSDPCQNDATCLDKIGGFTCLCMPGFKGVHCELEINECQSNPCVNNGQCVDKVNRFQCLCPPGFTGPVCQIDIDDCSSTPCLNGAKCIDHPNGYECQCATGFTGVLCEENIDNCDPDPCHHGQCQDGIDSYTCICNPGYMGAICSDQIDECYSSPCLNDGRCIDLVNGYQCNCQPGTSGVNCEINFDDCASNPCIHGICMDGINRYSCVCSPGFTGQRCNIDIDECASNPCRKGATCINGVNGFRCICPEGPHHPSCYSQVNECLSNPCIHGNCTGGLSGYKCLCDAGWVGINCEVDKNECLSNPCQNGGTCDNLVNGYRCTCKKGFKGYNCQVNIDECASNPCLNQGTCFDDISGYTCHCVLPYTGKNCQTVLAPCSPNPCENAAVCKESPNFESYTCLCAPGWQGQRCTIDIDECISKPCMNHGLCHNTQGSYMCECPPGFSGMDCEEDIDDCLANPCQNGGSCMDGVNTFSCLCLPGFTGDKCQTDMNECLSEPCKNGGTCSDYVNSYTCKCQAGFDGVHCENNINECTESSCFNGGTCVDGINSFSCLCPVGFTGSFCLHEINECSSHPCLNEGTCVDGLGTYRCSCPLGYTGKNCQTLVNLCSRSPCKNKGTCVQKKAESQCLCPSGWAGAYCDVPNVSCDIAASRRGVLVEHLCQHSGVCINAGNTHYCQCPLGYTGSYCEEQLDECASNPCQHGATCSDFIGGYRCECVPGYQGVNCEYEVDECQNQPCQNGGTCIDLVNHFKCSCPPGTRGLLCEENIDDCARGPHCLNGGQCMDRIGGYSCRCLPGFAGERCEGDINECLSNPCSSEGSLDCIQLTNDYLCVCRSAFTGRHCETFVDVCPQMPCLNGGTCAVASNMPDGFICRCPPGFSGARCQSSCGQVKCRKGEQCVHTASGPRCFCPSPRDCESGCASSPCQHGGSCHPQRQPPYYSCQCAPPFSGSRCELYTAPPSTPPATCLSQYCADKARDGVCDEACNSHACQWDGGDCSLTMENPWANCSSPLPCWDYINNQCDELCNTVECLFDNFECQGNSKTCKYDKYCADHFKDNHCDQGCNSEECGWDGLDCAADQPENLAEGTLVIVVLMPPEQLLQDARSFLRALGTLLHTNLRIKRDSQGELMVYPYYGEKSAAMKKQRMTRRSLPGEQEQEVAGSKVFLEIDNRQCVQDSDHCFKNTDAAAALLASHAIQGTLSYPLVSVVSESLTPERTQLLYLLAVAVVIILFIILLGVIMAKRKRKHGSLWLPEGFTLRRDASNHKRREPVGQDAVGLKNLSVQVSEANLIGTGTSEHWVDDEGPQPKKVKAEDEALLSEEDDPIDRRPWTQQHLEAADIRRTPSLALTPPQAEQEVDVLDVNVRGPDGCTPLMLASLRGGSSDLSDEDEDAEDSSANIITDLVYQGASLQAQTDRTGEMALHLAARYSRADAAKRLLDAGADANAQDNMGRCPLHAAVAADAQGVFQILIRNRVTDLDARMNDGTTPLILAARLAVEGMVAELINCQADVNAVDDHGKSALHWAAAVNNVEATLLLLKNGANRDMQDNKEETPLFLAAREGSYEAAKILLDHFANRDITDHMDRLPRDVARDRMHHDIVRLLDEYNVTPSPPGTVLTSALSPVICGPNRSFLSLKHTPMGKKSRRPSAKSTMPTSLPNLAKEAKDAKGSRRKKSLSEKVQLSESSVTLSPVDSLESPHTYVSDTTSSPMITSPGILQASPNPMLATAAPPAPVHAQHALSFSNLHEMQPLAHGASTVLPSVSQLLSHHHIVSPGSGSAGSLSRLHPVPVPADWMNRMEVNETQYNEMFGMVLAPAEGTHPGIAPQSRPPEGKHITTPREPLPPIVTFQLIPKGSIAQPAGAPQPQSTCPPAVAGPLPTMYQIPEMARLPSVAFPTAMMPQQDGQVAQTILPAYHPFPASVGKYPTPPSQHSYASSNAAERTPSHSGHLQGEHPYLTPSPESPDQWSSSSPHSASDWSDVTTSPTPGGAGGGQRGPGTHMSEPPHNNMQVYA
For test [6], the target named is Pro-neuregulin-1, membrane-bound isoform (Homo sapiens) (UniProt Q02297). Kind of test: small molecules binding neuregulin-1 protein – biochemical, small-molecule microarray, fluorescence 635/667, psychiatric disease protein project, primary screen (AID 1075).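 Note: score combines 667 nm spot fluorescence with signal to noise.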 To be noted: NRG1 binding, 635 nm fluorescence, higher = more signal.
For test [7], the system named is Neuregulin-1 EGF-like domain. Kind of test: small molecules binding NRG1 EGF domain – biochemical, small-molecule microarray, 635 nm fluorescence, primary screen (AID 1081).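 Note: binding of the protein to compounds printed on small-molecule microarray slides.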 To be noted: higher = more signal.
Test [8] in a line: FRG1 expression reporter modulators in myotubes – cell-based, C2C12 myotubes, firefly/Renilla luciferase, luminescence, FRG1 inhibition for FSHD, primary screen (AID 1084). To be noted: FRG1 promoter luciferase, higher = more signal, called active from +8 up or from −8 down.
The nature of test [9]: small molecules captured by biotinylated probe aFST – biochemical, small-molecule microarray, fluorescence 635/667, stem cell growth factor project, primary screen (AID 1086).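 Note: score merges 667 nm fluorescence with signal-to-noise of each printed compound spot.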 To be noted: higher = more signal.
Test [10] can be described thus: binders of probe aHhip on microarray, primary screen, stem cell growth factor project, biochemical, small-molecule microarray, fluorescence 635/667 (AID 1087).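 Note: score merges spot fluorescence at 667nm with spot signal to noise ratio.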 To be noted: higher = more signal.
For test [11], the system named is PRMT1 (protein arginine N-methyltransferase 1). Kind of test: small molecules binding arginine methyltransferase PRMT1 – biochemical, small-molecule microarray, 635 nm fluorescence, primary screen (AID 1088).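 Note: binding of Prmt1 protein to compounds spotted on small-molecule microarray slides.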 The following applies: higher = more signal.
Test [12] is described as follows: growth effects on S. cerevisiae YJM789 – YJM789 clinical isolate, OD600, 24 h, basal, primary screen (AID 1089).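 Note: growth of clinical yeast isolate S. cerevisiae YJM 789 seeded 1000 cells per well; test concentration not given here.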 The following applies: higher = more signal, called active from +8 up or from −8 down.
A short description of test [13]: S. pombe growth modifiers, basal conditions – strain 972, OD600, 24 h, no modulator, primary screen (AID 1090).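 Note: basal condition with compound alone and no growth modifier present; test concentration not given here.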 To be noted: S. pombe 972 growth, higher = more signal, called active from +8 up or from −8 down.
The nature of test [14]: budding yeast growth modifiers under rapamycin – strain BY4716, OD600, 96 h, primary screen (AID 1091). Note: test concentration not given here. To be noted: S. cerevisiae BY4716 + rapamycin, higher = more signal, called active from +8 up or from −8 down.
In test [15] the target is Torsin-1A-interacting protein 2 (Homo sapiens) (UniProt Q8NFQ8). Kind of test: small molecules binding lysate-expressed LULL1 – cell lysate, human LULL1 lysate, 635/667 nm fluorescence, primary screen (AID 1092).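 Note: probe is lysate of COS7 cells overexpressing human LULL1; score merges per-feature 667 nm fluorescence with signal-to-noise.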 The following applies: small-molecule microarray, hLULL1 lysate binding, 635 nm fluorescence; higher = more signal.
Test [16] is described as follows: optical density change of DRC41 E. coli – strain DRC41, OD650, 24 h, E. coli filamentation project, primary screen (AID 1093).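 Note: MC1000 strain lacking acrAB efflux and sulA so SOS filamentation is blocked; test concentration not given here.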 The following applies: E. coli DRC41 growth, higher = more signal, called active from +8 up or from −8 down.
Test [17] can be described thus: probe aLefty2 binding to arrayed compounds – biochemical, biotinylated probe, 635/667 nm fluorescence, primary screen (AID 1094).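 Note: score merges spot fluorescence near 667 nm with spot signal-to-noise ratio.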 To be noted: small-molecule microarray, higher = more signal.
Test [18] has as its system Noggin (protein binding on small-molecule microarray). Kind of test: small molecules binding Noggin protein – biochemical, 635/667 nm fluorescence, primary screen (AID 1095).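 Note: score merges 667 nm feature fluorescence with signal to noise over triplicate slides.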 The following applies: 635 nm fluorescence, higher = more signal.
Test [19] addresses Neurogenic locus notch homolog protein 3 (Homo sapiens) (UniProt Q9UM47). Kind of test: small molecules binding NOTCH3 protein – biochemical, 635/667 nm fluorescence, primary screen (AID 1096). The following applies: small-molecule microarray, 635 nm fluorescence, higher = more signal.
Test [20] can be described thus: probe aEGFR binding to arrayed compounds – biochemical, biotinylated probe, 635/667 nm fluorescence, primary screen (AID 1097).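 Note: probe is a biotinylated anti-EGFR antibody binding compounds printed on slides; score combines fluorescence near 667 nm and signal to noise of each spot.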 To be noted: small-molecule microarray, higher = more signal.

Chain of Neurogenic locus notch homolog protein 3 (Homo sapiens) (Q9UM47 whole entry, looked up): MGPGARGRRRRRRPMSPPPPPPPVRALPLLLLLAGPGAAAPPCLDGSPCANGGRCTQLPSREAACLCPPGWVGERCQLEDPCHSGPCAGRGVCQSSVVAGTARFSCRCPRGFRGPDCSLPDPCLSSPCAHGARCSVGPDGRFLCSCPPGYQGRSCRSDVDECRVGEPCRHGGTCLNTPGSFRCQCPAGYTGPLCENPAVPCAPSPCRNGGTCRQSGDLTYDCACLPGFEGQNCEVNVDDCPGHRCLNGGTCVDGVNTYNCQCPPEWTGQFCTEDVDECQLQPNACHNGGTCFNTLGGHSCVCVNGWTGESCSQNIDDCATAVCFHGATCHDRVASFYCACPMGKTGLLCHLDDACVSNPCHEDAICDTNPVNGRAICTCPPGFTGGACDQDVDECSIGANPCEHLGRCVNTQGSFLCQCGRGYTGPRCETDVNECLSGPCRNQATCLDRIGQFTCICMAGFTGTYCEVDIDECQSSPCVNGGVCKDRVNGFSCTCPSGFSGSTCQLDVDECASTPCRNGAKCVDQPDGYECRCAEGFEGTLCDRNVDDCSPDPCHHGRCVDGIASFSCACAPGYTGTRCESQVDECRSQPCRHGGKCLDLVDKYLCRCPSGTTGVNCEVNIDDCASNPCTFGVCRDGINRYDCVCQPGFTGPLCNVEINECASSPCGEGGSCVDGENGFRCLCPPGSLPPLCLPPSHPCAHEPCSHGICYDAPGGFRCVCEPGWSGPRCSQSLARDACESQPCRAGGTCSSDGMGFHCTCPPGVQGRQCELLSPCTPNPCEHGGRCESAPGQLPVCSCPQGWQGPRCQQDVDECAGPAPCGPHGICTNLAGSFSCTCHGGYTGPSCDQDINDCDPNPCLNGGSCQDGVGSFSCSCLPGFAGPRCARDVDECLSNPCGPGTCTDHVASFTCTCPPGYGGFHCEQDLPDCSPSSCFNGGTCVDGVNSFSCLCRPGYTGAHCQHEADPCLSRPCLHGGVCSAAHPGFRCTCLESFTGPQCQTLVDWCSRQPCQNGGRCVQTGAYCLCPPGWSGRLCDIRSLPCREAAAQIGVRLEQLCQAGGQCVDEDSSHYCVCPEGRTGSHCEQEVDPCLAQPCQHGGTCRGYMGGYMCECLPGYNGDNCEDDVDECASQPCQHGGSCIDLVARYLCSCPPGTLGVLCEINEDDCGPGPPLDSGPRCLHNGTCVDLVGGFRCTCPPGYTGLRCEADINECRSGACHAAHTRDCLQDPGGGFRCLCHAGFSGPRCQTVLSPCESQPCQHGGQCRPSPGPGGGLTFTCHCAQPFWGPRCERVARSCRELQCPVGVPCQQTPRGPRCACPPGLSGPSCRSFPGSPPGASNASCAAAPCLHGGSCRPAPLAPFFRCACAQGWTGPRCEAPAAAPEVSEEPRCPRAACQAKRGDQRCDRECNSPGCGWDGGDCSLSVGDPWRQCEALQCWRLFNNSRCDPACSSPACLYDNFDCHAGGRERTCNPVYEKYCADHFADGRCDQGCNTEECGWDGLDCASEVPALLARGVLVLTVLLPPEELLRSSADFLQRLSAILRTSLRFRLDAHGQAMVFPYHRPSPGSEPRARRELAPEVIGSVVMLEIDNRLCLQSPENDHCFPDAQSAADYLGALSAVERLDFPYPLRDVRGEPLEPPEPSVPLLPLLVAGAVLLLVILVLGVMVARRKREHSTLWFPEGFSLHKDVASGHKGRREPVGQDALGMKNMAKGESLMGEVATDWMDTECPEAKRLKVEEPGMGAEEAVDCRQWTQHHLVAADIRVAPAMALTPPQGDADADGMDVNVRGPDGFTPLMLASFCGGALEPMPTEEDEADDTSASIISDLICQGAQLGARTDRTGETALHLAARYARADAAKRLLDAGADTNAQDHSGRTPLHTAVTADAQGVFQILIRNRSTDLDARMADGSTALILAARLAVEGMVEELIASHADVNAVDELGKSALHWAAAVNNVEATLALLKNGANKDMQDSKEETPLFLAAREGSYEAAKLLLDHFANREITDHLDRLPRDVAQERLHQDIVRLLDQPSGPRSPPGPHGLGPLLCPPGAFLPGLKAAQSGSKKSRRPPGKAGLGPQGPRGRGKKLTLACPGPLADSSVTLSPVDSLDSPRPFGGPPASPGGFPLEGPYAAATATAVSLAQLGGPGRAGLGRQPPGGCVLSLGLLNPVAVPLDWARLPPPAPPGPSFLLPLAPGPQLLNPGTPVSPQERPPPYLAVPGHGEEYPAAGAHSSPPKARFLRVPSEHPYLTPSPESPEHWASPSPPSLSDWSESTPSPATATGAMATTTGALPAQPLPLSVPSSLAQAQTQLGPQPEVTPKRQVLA

`[N-]=[N+]=NCc1ccccc1C[C@@]1(C(=O)N2CCCCC2)N=C(c2ccc(OCCCO)cc2)O[C@@H]1c1ccccc1`: the composite z-score in test [1] was 0.0156; in test [2], 0.317; in [3], -0.0958; in test [4], 0.108; in test [5], 1.09; in test [6] it was 1.15. Also, the composite z-score in [7] is 0.825; in [9], 0.301; in test [10] it was -0.0457; in [11], 0.424; in test [15], 2.2; in test [17], -0.0261. Moreover, the composite z-score in [18] was -0.578; in [19], -0.426; in test [20], 0.159. In addition, the z-score in test [8] was -3.91 (inactive); in [12], 0.591 (inactive); in [13], 1.08 (inactive); in [14] it was 32.6 (active); in test [16], 0.685 (inactive).

Turning to `CC1=C([C@H](O)CCc2ccccc2)[C@H](CO)[C@@H]2C(=O)N(C)C(=O)[C@@H]2C1`, the composite z-score in [1] was -0.0659; in test [2] it was 0.388; in test [3], 0.411; in test [4], 0.0805; in test [5], 0.451; in test [6], 0.174. In addition, the composite z-score in [7] was 0.493; in test [9], 0.0014; in test [10], -0.137; in [11], 0.958; in test [15] it was 1.07; in test [17] it was -0.152. The composite z-score in test [18] was 0.296; in test [19] it was 0.394; in test [20], -0.154. The z-score was -0.445 (inactive) in [8]; 0.618 (inactive) in [12]; -0.589 (inactive) in [13]; 0.123 (inactive) in test [14]; 1.3 (inactive) in test [16].

Consider `Cc1cc(C)c(C(O)C2C=CC3C(=O)N(c4ccccc4)C(=O)C3N2Nc2ccc(C(C)C)cc2)c(C)c1` (stereo not given), for which the composite z-score is 0.224 in test [1]; 0.243 in [2]; 0.172 in [3]; 0.941 in [4]; 1.66 in test [5]; 1.91 in test [6]. Moreover, the composite z-score in [7] stood at 1.25; in test [9], 1.37; in test [10], 0.128; in test [11] it was 1.57; in [15] it was 3.42; in test [17], 0.255. Further, the composite z-score was -0.163 in [18], 1.03 in [19] and -0.0172 in test [20]. Also, the z-score in test [8] was 1.44 (inactive); in test [12] it was 1.14 (inactive); in [13] it was 0.863 (inactive); in test [14], 1.26 (inactive); in test [16], -1.87 (inactive).

Consider `COC1OC[C@]2(C)[C@H]3C4=C(CN2C(=O)OC(C)(C)C)[C@H](C)C(CO)C(CO)C4CC[C@@H]13` (stereo not given in full), for which the composite z-score in test [1] was determined as 1.99; in test [2], 0.473; in test [3], 0.236; in test [4] it was 0.557; in test [5] it was 1.79; in test [6] it was 1.82. For the same molecule, the composite z-score in test [7] worked out at 1.25; in test [9] it was 1.85; in test [10], 1; in test [11] it was 1.18; in test [15], 3.44; in test [17], 0.858. Further, the composite z-score in test [18] is -0.05; in test [19] it was 0.96; in test [20], 0.187. Also, the z-score in [8] was 2.38 (inactive); in [12], 0.58 (inactive); in test [13], 1.22 (inactive); in test [14] it was 0.867 (inactive); in [16], -0.172 (inactive).

On to `COCCOC(=O)N1C(=O)[C@@]2(c3cc(C#Cc4ccc(OC)cc4)ccc31)[C@H](c1ccccc1OCCO)N1[C@H](c3ccccc3)[C@H](c3ccccc3)OC(=O)[C@H]1[C@@H]2C(=O)N1CCCCCCC1`, for which the composite z-score was found to be 3.55 in [1]; 1.2 in [2]; 0.903 in test [3]; 0.573 in [4]; 1.3 in test [5]; 1.7 in [6]. The composite z-score worked out at 0.961 in test [7]; 3.39 in [9]; 1.47 in test [10]; 1.27 in test [11]; 3.85 in test [15]; 1.71 in test [17]. In addition, the figures for the composite z-score in [18], in test [19] and in test [20] were 1.97, 0.841 and 1.17, respectively. Further, the z-score was -0.633 (inactive) in [8]; -1.44 (inactive) in [12]; 0.423 (inactive) in test [13]; 3.91 (inactive) in test [14]; 1.53 (inactive) in test [16].

Values taken from PubChem BioAssay.
